The antibiotic and cytotoxicity screens of Wong et al. (2023)
The campaign covered roughly 39,000 compounds. About 3,300 (8.5%) were called active. The sample holds actives, similar compounds and a random draw of the others, so the mix is not that of the screen.

Test system: HepG2
Assay: cytotoxicity call (relative viability < 0.9)
Conditions: 10 µM

SMILES | cytotoxicity call
Cc1ccc(S[C@]2(C(=O)NC3CC3)CC(=O)N(C3Cc4ccccc4C3)[C@@H]2c2ccc(CO)cc2I)cc1 | inactive
Cc1ccc(S(=O)(=O)Nc2ccc3c(c2)C(=O)N([C@@H](C)CO)C[C@@H](C)[C@H](CN(C)Cc2ccc(C(F)(F)F)cc2)OCCCC[C@@H](C)O3)cc1 | active
CO[C@H](CN(C)S(=O)(=O)c1cn(C)cn1)[C@H](C)CN(C(=O)Nc1ccc(C(F)(F)F)cc1)[C@H](C)CO | inactive
C[C@H]1CN([C@@H](C)CO)C(=O)c2cc(NC(=O)CCCN(C)C)ccc2O[C@H]1CN(C)S(=O)(=O)c1ccccc1 | inactive
C[C@@H]1CN([C@@H](C)CO)C(=O)c2cc(NC(=O)Nc3ccc4c(c3)OCO4)ccc2O[C@@H]1CN(C)C(=O)Nc1ccc(C(F)(F)F)cc1 | inactive
Cc1noc(C)c1NC(=O)Nc1ccc2c(c1)CC(=O)N([C@H](C)CO)C[C@@H](C)[C@@H](CN(C)Cc1ccc(Oc3ccccc3)cc1)O2 | inactive
NCC[C@@H](Cc1ccccc1)c1ccc2c(c1)OCO2 | inactive
C[C@@H]1CN([C@H](C)CO)C(=O)c2cc(NS(=O)(=O)c3ccc(Cl)cc3)ccc2O[C@@H](C)CCCCO[C@@H]1CN(C)C(=O)C1CCCCC1 | active
C[C@H](CO)N1C[C@H](C)[C@H](CN(C)S(=O)(=O)c2cn(C)cn2)Oc2ccc(NC(=O)NC3CCCCC3)cc2CC1=O | inactive
C[C@@H]1CN([C@@H](C)CO)C(=O)c2cc(NC(=O)CCCN(C)C)ccc2O[C@@H]1CN(C)Cc1ccncc1 | inactive
O=C(C[C@H]1CC[C@H]2[C@@H](COC[C@@H](O)CN2S(=O)(=O)c2ccc(Cl)cc2)O1)N[C@@H]1CCN(Cc2ccccc2)C1 | active
O=C(O)C=Cc1ccc(O)c(O)c1 | inactive
CN1CCC(=C2c3ccccc3CCc3sccc32)CC1.O=C(O)CC(O)C(=O)O | inactive
C=C(NC(=O)C(=C)NC(=O)c1csc(C2=N[C@@H]3c4csc(n4)[C@@H]4NC(=O)c5csc(n5)[C@H](C(C)(O)[C@@H](C)O)NC(=O)[C@H]5CSC(=N5)/C(=C/C)NC(=O)[C@H]([C@@H](C)O)NC(=O)c5csc(n5)[C@]3(CC2)NC(=O)[C@@H](C)NC(=O)C(=C)NC(=O)[C@@H](C)NC(=O)[C@@H]([C@H](C)CC)N[C@H]2C=Cc3c([C@@H](C)O)cc(nc3[C@@H]2O)C(=O)O[C@H]4C)n1)C(N)=O (some centres not stated) | inactive
CCN(CC)CCN(Cc1ccc(-c2ccc(C(F)(F)F)cc2)cc1)C(=O)Cn1c(SCc2ccc(F)cc2)nc(=O)c2c1CCC2 | active
Cc1ccccc1S(=O)(=O)N1C[C@@H](O)COC[C@@H]2O[C@H](CC(=O)NCCc3ccncc3)CC[C@H]21 | inactive
NC(=O)c1ccc[n+](CC(=O)c2ccccc2)c1 | inactive
C[C@H](CO)N1C[C@H](C)[C@@H](CN(C)S(=O)(=O)c2ccc(Cl)cc2)Oc2ccc(NC(=O)CCCN(C)C)cc2CC1=O | inactive
CC(C)N1C[C@H](C)[C@@H](CN(C)Cc2ccc(Oc3ccccc3)cc2)Oc2c(cccc2-c2nnc(-c3ccncc3)o2)C1=O | inactive
COc1ccc(S(=O)(=O)Nc2cccc3c2O[C@H](CN(C)C(=O)Nc2c(C)noc2C)[C@@H](C)CN([C@@H](C)CO)C3=O)cc1 | inactive
Cc1noc(C)c1S(=O)(=O)Nc1ccc2c(c1)C(=O)N([C@@H](C)CO)C[C@@H](C)[C@@H](CN(C)C(=O)Nc1ccc3c(c1)OCO3)O2 | inactive
COCC(=O)NCc1cc(=O)n2c(n1)CN(c1ncccn1)CCC2 | inactive
C[C@H]1CN([C@@H](C)CO)C(=O)Cc2cc(NC(=O)Nc3ccc(C(F)(F)F)cc3)ccc2O[C@@H]1CN(C)CC1CCCCC1 | inactive
CCCN(C)C[C@H]1OCCCC[C@@H](C)Oc2ccc(NC(=O)Nc3ccc(C(F)(F)F)cc3)cc2C(=O)N([C@@H](C)CO)C[C@H]1C | active

SMILES | cytotoxicity call
C[C@@H]1CN([C@@H](C)CO)C(=O)c2cccc(NC(=O)Nc3ccc(F)cc3)c2O[C@@H]1CN(C)Cc1ccc(-c2ccccc2)cc1 | active
Cc1ccc2nc(-c3ccco3)[nH]c2c1 | inactive
Cc1ccc(S(=O)(=O)N(C)C[C@H]2Oc3ncc(Br)cc3C(=O)N([C@H](C)CO)C[C@@H]2C)cc1 | inactive
C[C@H]1CN([C@@H](C)CO)C(=O)c2cccc(NS(=O)(=O)c3cn(C)cn3)c2O[C@@H]1CN(C)CC1CC1 | inactive
CN(C)CCCN1C(=O)[C@@H]2[C@@H](C1=O)[C@@H]1C=C[C@@H]2C1 | inactive
Cn1sc(=O)n(Cc2ccccc2)c1=O | inactive
Nc1nc(=O)c2c([nH]1)NCC(CNc1ccc(C(=O)NC(CCC(=O)O)C(=O)O)cc1)=N2 (configuration not stated) | inactive
CCS(=O)(=O)N1C[C@]2(CN(Cc3ccc4c(c3)OCO4)[C@H](CO)c3c2c2ccc(cc2n3C)OC)C1 | inactive
CCOc1cc2ncc(C#N)c(Nc3ccc(OCc4ccccn4)c(Cl)c3)c2cc1NC(=O)/C=C/CN(C)C | active
CCCCCCCCc1ccc(-c2ccc(C(=O)O)cc2)cc1 | inactive
COc1ccc(NC(=O)N(C)C[C@@H]2OCCCC[C@H](C)Oc3ccc(NC(=O)Nc4ccccc4)cc3C(=O)N([C@@H](C)CO)C[C@@H]2C)cc1 | inactive
Cn1cnc(S(=O)(=O)N2C[C@H](O)COC[C@H]3O[C@H](CC(=O)NCc4ccc(F)cc4)CC[C@@H]32)c1 | inactive
CO[C@H]1CN(C)C(=O)c2cc(NS(=O)(=O)c3ccccc3)ccc2OC[C@H](C)N(C(=O)NC(C)C)C[C@@H]1C | inactive
C[C@H]1CN([C@@H](C)CO)C(=O)c2cccc(NS(=O)(=O)c3cn(C)cn3)c2O[C@H]1CN(C)Cc1ccc2c(c1)OCO2 | inactive
COc1ccc2nc3ccc(Cl)cc3c(SCCCN)c2c1 | inactive
C[C@H]1CN([C@@H](C)CO)C(=O)c2c(c3ccccc3n2C)-c2ccccc2CO[C@@H]1CN(C)Cc1ccc(-c2ccccc2)cc1 | inactive
C[C@H]1CN([C@@H](C)CO)C(=O)Cc2cc(NC(=O)Nc3ccccc3)ccc2O[C@H]1CN(C)Cc1ccc(-c2ccccc2)cc1 | inactive
COc1ccc(cc1)CN1CC[C@]2(CC1)CN([C@@H](CO)c1[nH]c3cc(ccc3c12)OC)C(=O)Nc1ccc(cc1)F | active
CCOc1nc2cccc(C(=O)OCc3oc(=O)oc3C)c2n1Cc1ccc(-c2ccccc2-c2noc([O-])n2)cc1.[K+] | inactive
Cc1cccc(N2CCC(N)CC2)c1 | inactive
C[C@H]1CN([C@@H](C)CO)S(=O)(=O)c2ccc(C#Cc3ccc(F)cc3)cc2O[C@@H]1CN(C)S(=O)(=O)c1ccc(F)cc1 | inactive
Cc1noc(C)c1NC(=O)Nc1ccc2c(c1)C(=O)N([C@@H](C)CO)C[C@@H](C)[C@@H](CN(C)Cc1ccc(Cl)c(Cl)c1)OCCCC[C@@H](C)O2 | active
C[C@@H]1CN([C@@H](C)CO)C(=O)Cc2cc(NC(=O)Cn3cnnn3)ccc2O[C@H]1CN(C)C(=O)NC1CCCCC1 | inactive
C[C@H]1CN([C@@H](C)CO)S(=O)(=O)c2ccc(C#Cc3ccccc3)cc2O[C@H]1CN(C)C(=O)CN(C)C | active
